These molecules were tested against T1, Aspartate--tRNA(Asp/Asn) ligase (Mycobacterium tuberculosis (strain ATCC 25618 / H37Rv)) (UniProt P9WFW3) (assay: Assay for Asp RNA synthetase-1 from Mycobacterium tuberculosis). Conditions: 30 µM.
T1 sequence (whole entry): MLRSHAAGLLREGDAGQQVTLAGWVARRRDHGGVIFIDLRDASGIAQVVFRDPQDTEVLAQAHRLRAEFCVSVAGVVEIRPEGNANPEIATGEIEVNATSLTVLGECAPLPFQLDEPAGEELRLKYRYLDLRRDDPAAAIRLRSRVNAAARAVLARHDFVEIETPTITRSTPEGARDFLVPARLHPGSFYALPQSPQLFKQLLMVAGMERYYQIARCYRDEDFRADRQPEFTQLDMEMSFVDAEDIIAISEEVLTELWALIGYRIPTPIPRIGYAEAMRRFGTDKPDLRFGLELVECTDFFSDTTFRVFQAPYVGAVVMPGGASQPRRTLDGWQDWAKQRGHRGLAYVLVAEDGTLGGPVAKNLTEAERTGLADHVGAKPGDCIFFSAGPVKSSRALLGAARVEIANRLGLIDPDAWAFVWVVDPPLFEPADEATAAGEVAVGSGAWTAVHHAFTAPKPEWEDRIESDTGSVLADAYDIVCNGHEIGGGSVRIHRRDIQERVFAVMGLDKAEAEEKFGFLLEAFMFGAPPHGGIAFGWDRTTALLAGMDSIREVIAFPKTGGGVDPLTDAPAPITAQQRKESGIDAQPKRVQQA
Format: functional
Set-up: scale not given: direction of the effect not stated beside the values

Compared with `CC(NC(=O)NCCCn1ccnc1)c1ccc2c(c1)OCCCO2` (stereo not given), `CN(CC(=O)N1CCN(c2ccccc2F)CC1)c1cnccn1` is lower in Percent Effect: 1.46% for the first, 0.903% for the second.

Going from `CCCNC(=O)c1cc2c([nH]c1=O)CC(c1cccs1)CC2=O` (stereo not given) to `CCc1n[nH]c(C2CN(C(=O)CCc3cccs3)CCO2)n1` (stereo not given), the Percent Effect rises from -5.46% to -2.02%.

Compared with `Nc1nccc(NCc2cc3n(n2)CCCN(C(=O)C2CCC2)C3)n1`, `CS(=O)(=O)NCC1CCCCN1C(=O)Nc1cccnc1N1CCCC1` (stereo not given) is lower in Percent Effect: 0.0228% for the first, -2.73% for the second.

Going from `O=C(NCc1csc(Br)c1)c1ccncc1` to `CCc1ccc(O)c(C(=O)NC2CCN(Cc3ccncc3)CC2)c1`, the Percent Effect falls from -0.335% to -4.26%.

First: Cc1cncc(C(=O)N2CCCCC2c2nc(C)cs2)c1 (stereo not given)
Second: CC(=O)N1CCCC1c1nccnc1Nc1cccc(C)n1 (stereo not given)
The Percent Effect of the first is lower: -9.59% for the first, 1.07% for the second.

Going from `CCS(=O)(=O)N1CCc2ccc(NC(=O)Nc3ccc(F)cc3F)cc21` to `O=C(CSC1=NS(=O)(=O)c2cc(F)ccc2N1)c1ccc(Cl)cc1`, the Percent Effect rises from 1.65% to 5.12%.

Compared with `O=C(CSc1nc2c(cnn2CCO)c(=O)[nH]1)N1CCCCCC1`, `CCc1nc(CN2CCCN(C(=O)c3cn[nH]c3CC)CC2)cs1` is higher in Percent Effect: -7.88% for the first, -1.54% for the second.

Compared with `O=C1CCSCC(C(=O)N2CCN(C3CCCCC3)CC2)N1` (stereo not given), `CC(=O)N1CCC2(CC1)CC[C@@]1(C(=O)N(C)C)CN(S(C)(=O)=O)C[C@@H]21` is higher in Percent Effect: -4.14% for the first, -1.99% for the second.

First: Cc1nnc([C@@H]2CC[C@@H]3[C@@H](CCN3S(=O)(=O)c3cccnc3)O2)o1
Second: COc1ccc(CN(C)CC2CCCN2c2cccnn2)cc1F (stereo not given)
The Percent Effect of the first is higher: 7.29% for the first, 0.346% for the second.

Going from `CC(C)(C)c1nc(CN(Cc2cccs2)C2CCS(=O)(=O)C2)no1` (stereo not given) to `COCCN1C[C@H]2[C@@H](C1)N(C(=O)c1cccs1)CC[C@H]2OC`, the Percent Effect falls from 1.32% to 0.503%.

Going from `Cc1cccc(NC2CCN(C(=O)Nc3cccc4[nH]ccc34)CC2)n1` to `CCOc1ccc(N2CCCN=C2NC(=O)c2ccccc2C)cc1`, the Percent Effect rises from -0.4% to 4.31%.

Compared with `O=C(COc1cccc2c1CCC2=O)NCCSc1ccccc1`, `CN(Cc1ccco1)Cc1ccccc1CNC(=O)c1ccc[nH]1` is lower in Percent Effect: 3.02% for the first, 0.725% for the second.

First: Cc1ncnc2c1CCN(c1cc(C(F)(F)F)ncn1)CC2
Second: Cc1cccc(CN2CCC3(CCN(c4ccccn4)C3)C2=O)c1 (stereo not given)
The Percent Effect of the first is higher: 3.84% for the first, 0.319% for the second.

First: Cn1cc(C2COC3(CCN(C(=O)Cn4cccn4)CC3)C2)cn1 (stereo not given)
Second: CCOc1ccc(CC(=O)N2CCN(c3nccn3C)CC2)cc1
The Percent Effect of the first is higher: 8.57% for the first, 5.09% for the second.

Compared with `COc1ccc(C[C@H]2CN(C(=O)CN(C)C)CC[C@H]2OC)cc1`, `Cc1ccc(CC(=O)NC(C)C(=O)N2CCS(=O)(=O)CC2)cc1` (stereo not given) is lower in Percent Effect: 0.341% for the first, 0.123% for the second.

Going from `Cc1cccc(-n2c(C)cc(C(=O)N3CCn4c(C)nnc4C3)c2C)c1` to `CCc1nnc2n1CCN(C(=O)c1cc3cc(F)ccc3[nH]1)C2`, the Percent Effect falls from 3.51% to -1.91%.

Compared with `COCCOc1ncccc1CNCc1c(C)nn(C)c1N(C)C`, `c1ccc(Cn2cc3c(n2)C(CNCc2ccco2)OCC3)nc1` (stereo not given) is higher in Percent Effect: -5.91% for the first, 6.18% for the second.

Going from `COc1c(C)cnc(CN2CCC(C(=O)N(C)C)CC2)c1C` to `CCCOCC(=O)NC1CCc2nc(C)cn2C1` (stereo not given), the Percent Effect rises from -0.91% to 1.62%.

Compared with `O=C(CN1CCCC1Cn1cncn1)NCCc1c(F)cccc1F` (stereo not given), `CC(C)c1nc(C2CCCN2CC(=O)Nc2nncs2)no1` (stereo not given) is lower in Percent Effect: 1.46% for the first, -6.57% for the second.

First: CNC(=O)CCc1cc(C)nc(C2CCCN2)c1 (stereo not given)
Second: CN(Cc1nccn1CC(F)(F)F)C(=O)c1ccc(F)cc1F
The Percent Effect of the first is lower: 0.0149% for the first, 1.98% for the second.

These molecules were tested against Shiga toxin 2 (Escherichia coli O157:H7) (UniProt P09385+P09386) (assay: E. coli 0.157:H7 Shiga Toxin SOP - stx2 screening assay). Conditions: 30 µM.
Format: functional
Set-up: scale not given: direction of the effect not stated beside the values

Going from `CC(NC(=O)NCCCn1ccnc1)c1ccc2c(c1)OCCCO2` (stereo not given) to `CN(CC(=O)N1CCN(c2ccccc2F)CC1)c1cnccn1`, the Percent Effect falls from 20.4% to 8.69%.

Compared with `CCCNC(=O)c1cc2c([nH]c1=O)CC(c1cccs1)CC2=O` (stereo not given), `CCc1n[nH]c(C2CN(C(=O)CCc3cccs3)CCO2)n1` (stereo not given) is lower in Percent Effect: -20.3% for the first, -49.5% for the second.

Going from `Nc1nccc(NCc2cc3n(n2)CCCN(C(=O)C2CCC2)C3)n1` to `CS(=O)(=O)NCC1CCCCN1C(=O)Nc1cccnc1N1CCCC1` (stereo not given), the Percent Effect rises from 1.54% to 4.39%.

Going from `O=C(NCc1csc(Br)c1)c1ccncc1` to `CCc1ccc(O)c(C(=O)NC2CCN(Cc3ccncc3)CC2)c1`, the Percent Effect falls from -44.3% to -67.7%.

First: Cc1cncc(C(=O)N2CCCCC2c2nc(C)cs2)c1 (stereo not given)
Second: CC(=O)N1CCCC1c1nccnc1Nc1cccc(C)n1 (stereo not given)
The Percent Effect of the first is lower: -42.4% for the first, -5.74% for the second.

Going from `CCS(=O)(=O)N1CCc2ccc(NC(=O)Nc3ccc(F)cc3F)cc21` to `O=C(CSC1=NS(=O)(=O)c2cc(F)ccc2N1)c1ccc(Cl)cc1`, the Percent Effect rises from -10.5% to -0.176%.

Compared with `O=C(CSc1nc2c(cnn2CCO)c(=O)[nH]1)N1CCCCCC1`, `CCc1nc(CN2CCCN(C(=O)c3cn[nH]c3CC)CC2)cs1` is lower in Percent Effect: -8.39% for the first, -78.4% for the second.

Compared with `O=C1CCSCC(C(=O)N2CCN(C3CCCCC3)CC2)N1` (stereo not given), `CC(=O)N1CCC2(CC1)CC[C@@]1(C(=O)N(C)C)CN(S(C)(=O)=O)C[C@@H]21` is lower in Percent Effect: -2.45% for the first, -10.1% for the second.

First: Cc1nnc([C@@H]2CC[C@@H]3[C@@H](CCN3S(=O)(=O)c3cccnc3)O2)o1
Second: COc1ccc(CN(C)CC2CCCN2c2cccnn2)cc1F (stereo not given)
The Percent Effect of the first is higher: 8.32% for the first, 3.14% for the second.

Going from `CC(C)(C)c1nc(CN(Cc2cccs2)C2CCS(=O)(=O)C2)no1` (stereo not given) to `COCCN1C[C@H]2[C@@H](C1)N(C(=O)c1cccs1)CC[C@H]2OC`, the Percent Effect falls from 24.2% to 3.28%.

Going from `Cc1cccc(NC2CCN(C(=O)Nc3cccc4[nH]ccc34)CC2)n1` to `CCOc1ccc(N2CCCN=C2NC(=O)c2ccccc2C)cc1`, the Percent Effect falls from -50% to -57.5%.

First: O=C(COc1cccc2c1CCC2=O)NCCSc1ccccc1
Second: CN(Cc1ccco1)Cc1ccccc1CNC(=O)c1ccc[nH]1
The Percent Effect of the first is lower: -30.6% for the first, 26.7% for the second.

First: Cc1ncnc2c1CCN(c1cc(C(F)(F)F)ncn1)CC2
Second: Cc1cccc(CN2CCC3(CCN(c4ccccn4)C3)C2=O)c1 (stereo not given)
The Percent Effect of the first is higher: 6.49% for the first, -2.5% for the second.

First: Cn1cc(C2COC3(CCN(C(=O)Cn4cccn4)CC3)C2)cn1 (stereo not given)
Second: CCOc1ccc(CC(=O)N2CCN(c3nccn3C)CC2)cc1
The Percent Effect of the first is higher: -7.73% for the first, -64.2% for the second.

First: COc1ccc(C[C@H]2CN(C(=O)CN(C)C)CC[C@H]2OC)cc1
Second: Cc1ccc(CC(=O)NC(C)C(=O)N2CCS(=O)(=O)CC2)cc1 (stereo not given)
The Percent Effect of the first is lower: -5.78% for the first, 1.85% for the second.

Compared with `Cc1cccc(-n2c(C)cc(C(=O)N3CCn4c(C)nnc4C3)c2C)c1`, `CCc1nnc2n1CCN(C(=O)c1cc3cc(F)ccc3[nH]1)C2` is lower in Percent Effect: 36.2% for the first, -31.4% for the second.

First: COCCOc1ncccc1CNCc1c(C)nn(C)c1N(C)C
Second: c1ccc(Cn2cc3c(n2)C(CNCc2ccco2)OCC3)nc1 (stereo not given)
The Percent Effect of the first is higher: 7.43% for the first, -26.1% for the second.

First: COc1c(C)cnc(CN2CCC(C(=O)N(C)C)CC2)c1C
Second: CCCOCC(=O)NC1CCc2nc(C)cn2C1 (stereo not given)
The Percent Effect of the first is higher: 10.2% for the first, 7.61% for the second.

First: O=C(CN1CCCC1Cn1cncn1)NCCc1c(F)cccc1F (stereo not given)
Second: CC(C)c1nc(C2CCCN2CC(=O)Nc2nncs2)no1 (stereo not given)
The Percent Effect of the first is lower: -12.5% for the first, 9.9% for the second.

Compared with `CNC(=O)CCc1cc(C)nc(C2CCCN2)c1` (stereo not given), `CN(Cc1nccn1CC(F)(F)F)C(=O)c1ccc(F)cc1F` is higher in Percent Effect: -4.41% for the first, 9.03% for the second.

— ChEMBL document CHEMBL3988442, “University of Dundee, Small-Polar-MMV Screening Library” (2021)
